Screening results (PubChem BioAssay)
GLD-1 RNA inh – GLD-1-TGE RNA interaction inhibition (C. elegans); inhibition, % at 5.96 µM; 0.44% of 320,000 active; purified GLD-1 + fluorescein TGE RNA, fluorescence polarization;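 active = percent inhibition above a per-plate cutoff, the plate mean of test compounds plus 3 SD, cut at about 30% in these data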;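 also: 0% = DMSO wells with GLD-1 and probe and 100% = wells lacking GLD-1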
Target sequence (Q17339 whole entry, looked up): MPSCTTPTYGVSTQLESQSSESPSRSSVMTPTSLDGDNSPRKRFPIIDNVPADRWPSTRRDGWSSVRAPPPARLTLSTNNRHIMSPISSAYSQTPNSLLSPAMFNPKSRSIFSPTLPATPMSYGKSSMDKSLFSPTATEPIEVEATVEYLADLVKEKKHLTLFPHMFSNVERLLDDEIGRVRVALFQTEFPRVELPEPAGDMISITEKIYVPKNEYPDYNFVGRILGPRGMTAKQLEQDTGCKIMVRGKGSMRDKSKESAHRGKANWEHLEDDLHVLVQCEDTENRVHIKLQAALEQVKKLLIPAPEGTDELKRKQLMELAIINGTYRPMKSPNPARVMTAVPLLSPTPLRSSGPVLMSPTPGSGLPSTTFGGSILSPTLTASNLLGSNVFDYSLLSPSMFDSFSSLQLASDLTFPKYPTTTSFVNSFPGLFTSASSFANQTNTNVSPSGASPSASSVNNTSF
Bim-Mcl-1 – disrupts Bim peptide binding to human Mcl-1 | Q07820 | Bead-based flow cytometry, Bim peptide-Mcl-1 binding | inhibition, % at 10 µM | 0.1% of 190,000 active | AID 1009; in the data active = inhibition above about 40%;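 also: 0% = no compound tracer wells and 100% = peptide blocker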
Mcl1 Noxa PPI – disrupts binding of human Mcl-1 to Noxa peptide | TR-FRET Mcl-1/Noxa peptide binding, 2 h | Q07820 | 1.5% of 220,000 active | inhibition, % at 21.7 µM;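 active = compounds that cut the protein-peptide binding signal by more than 50% relative to plate controls in a single-dose test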;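 also: His-tagged Mcl-1 with rhodamine Noxa BH3 peptide and terbium anti-His antibody; 0% = Mcl-1 plus Noxa peptide wells and 100% = peptide-only wells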
Mcl1-Bid inh – disrupts binding of human Mcl-1 to Bid peptide; Q07820; TR-FRET Mcl-1/Bid-Dy647 peptide binding, 1536-well; inhibition, % at 21.7 µM; 0.97% of 220,000 active;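 active = compounds that cut the binding signal by more than half at the single screening dose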;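 also: His-tagged Mcl-1 with europium anti-His antibody binding Bid BH3 peptide; 0% = Mcl-1 plus peptide wells and 100% = peptide-only wells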
BCLXL inh – blocks human Bcl-xL binding to Bim BH3 peptide; Q07817; GST-Bcl-xL / FITC-Bim BH3 peptide fluorescence polarization; inhibition, % at 10.9 µM; 0.7% of 320,000 active; AID 2129;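 active = inhibition above the mean of all tested compounds plus 3 SD, cutoff set per campaign, cut at about 30% in these data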;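 also: 0% = DMSO wells and 100% = unlabeled Bim-BH3 peptide competitor; inhibitors lower millipolarization by displacing the labeled peptide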
MCL1 BIM primary – disrupts human MCL1 binding to BIM-BH3 peptide | inhibition, % at 10.9 µM | GST-MCL1 / FITC-Bim-BH3 fluorescence polarization | AID 2057 | 0.68% of 320,000 active;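 active = inhibition above the mean inhibition of all tested compounds plus 3 SD, set per campaign, cut at about 40% in these data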;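 also: 0% = DMSO wells and 100% = unlabeled Bim-BH3 peptide control; higher means more loss of mP so more displacement of Bim peptide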
The depositor's hits bear a star; / = no result shown. Hits are enriched below; roughly 2.3% of the tested compounds scored in any of these assays.

SMILES	GLD-1 RNA inh	Bim-Mcl-1	Mcl1 Noxa PPI	Mcl1-Bid inh	BCLXL inh	MCL1 BIM primary
COC(=O)c1ccccc1S(=O)(=O)N1CCC(C(=O)NCc2ccco2)CC1	3	/	/	/	2	1
CCOC(=O)C(C(=O)OCC)c1c([N+](=O)[O-])c(=O)n2c3c(cccc13)CCC2	-2	/	/	/	22	15
COc1ccc(NC(=O)c2ccccc2NC(=O)COc2ccccc2)cc1	0	4	-70	53*	0	1
O=C1CCCC(=O)N1c1ccc(O)cc1	-3	-2	2	-24	5	3
O=C(CCC(=O)c1cccs1)Nc1ccc(N2CCCCC2)cc1	0	-1	57*	-51	-3	4
COc1ccc(NS(=O)(=O)c2cc(OC)ccc2OC)cc1	-2	/	/	/	37*	4
Cc1c(NC(=O)CSCc2ccco2)c(=O)n(-c2ccccc2)n1C	7	/	/	/	-3	-4
Cc1ccc(Cl)c2c1=NC(=O)C=2c1[nH]c(=S)[nH]c1O	-13	1	53*	-100	9	6
CCN(CC(=O)Nc1c(F)cccc1F)C(=O)C1CCCN(C(=O)c2ccc(Cl)cc2)C1 (centres undefined)	-6	/	/	/	4	-6
O=C1/C(=C/c2ccco2)SC(=S)N1c1cccnc1	/	/	94*	24	/	/
O=C1N(c2ccccc2)CCN1c1ccccc1	6	/	/	/	-1	-9
COc1cc(/C=C(/C#N)c2nc3ccccc3c(=O)[nH]2)ccc1O	-51	-2	42	70*	-27	-57
CCOC(=O)c1c(NC(=O)c2cc(-c3ccc(Cl)s3)nc3ccccc23)sc(C(N)=O)c1C	7	-5	19	61*	25	2
COc1ccc(CNC(=O)CSc2nnc(NC(=O)c3ccccc3F)s2)cc1	-1	/	/	/	-2	8
CCOC(=O)c1nnn(-c2nonc2N)c1CSc1ccccc1	4	-2	6	52*	2	4
N#C/C(=C\c1ccccc1[N+](=O)[O-])C(=O)NCc1ccccc1	30	/	-17	-12	34*	39
CCCC(NC(=O)CCc1c(C)c2cc3c(-c4ccccc4)coc3cc2oc1=O)C(=O)O (centres undefined)	0	/	/	/	11	5
CCCCC1=CC2=CC(=O)C(C)(OC(=O)CC)C(=O)C2=CO1 (centres undefined)	37*	/	/	/	18	32
O=[N+]([O-])c1ccc(N/N=C/c2ccc(O)c(O)c2O)c(S(=O)(=O)N2CCOCC2)c1	/	12	104*	-45	/	/
CCOc1ccc2nc(SCC(=O)N3c4ccccc4Sc4ccccc43)c(C#N)cc2c1	48*	42*	-196	-120	55*	1
CC1CCCCC1NC(=O)CN1C(=O)c2cccc(N)c2C1=O (centres undefined)	/	-1	4	-61	/	/
Cc1ccc(C)c(NC(=O)CCC(=O)N/N=C/c2cc([N+](=O)[O-])ccc2O)c1	-2	-1	-23	-41	8	12
O=C1CSC(c2ccc(Cl)cc2)N1c1cccnc1 (centres undefined)	4	/	13	-10	0	5
CCN(c1ccccc1)S(=O)(=O)c1csc(C(N)=O)c1	-3	/	/	/	3	-1
N=c1c(C(=O)NCc2ccco2)cc2c(=O)n3ccccc3nc2n1Cc1ccccc1	11	-1	46	-4	38*	48*
SMILES	GLD-1 RNA inh	Bim-Mcl-1	Mcl1 Noxa PPI	Mcl1-Bid inh	BCLXL inh	MCL1 BIM primary
Cc1ccc(N=C2NC(=O)/C(=C\c3ccco3)S2)cc1	-3	-3	45	-28	5	13
O=C(COC(=O)C(CO)NS(=O)(=O)c1ccc(Br)cc1)Nc1ccc2c(c1)OCCO2 (centres undefined)	1	/	/	/	/	/
C=C[C@H]1CN2CC[C@H]1C[C@H]2[C@H](O)c1ccnc2ccc(OC)cc12	1	/	/	/	0	9
COc1cc(/C=N/Nc2ccc(C(=O)O)cc2)cc(OC)c1OC	-2	/	1	-107	9	-1
CCN(CC(=O)Nc1ccccc1C(F)(F)F)C(=O)c1ccc(N2C(=O)CCC2=O)cc1	-6	/	/	/	-1	3
COc1ccc(/C=N/NC(=O)c2nc(-c3ccccc3)cc(-c3ccccc3)n2)cc1O	5	0	68*	-6	6	2
O=C(N/C(=C\c1ccco1)C(=O)N1CCOCC1)c1ccco1	18	9	-8	-41	33*	26
CCC(=O)Nc1nnc(Sc2ccc(N(C)C)cc2)s1	0	-2	14	-44	4	4
CCNc1nc(NCC)nc(N/N=C/c2ccc(OC)cc2)n1	-4	/	-20	-16	8	4
